SARS PLpro yeast = inhibitors of SARS-CoV papain-like protease in yeast; S. cerevisiae expressing SARS-CoV PLpro, growth rescue; Potency, µM (top dose mostly 32.9 µM), hits mostly activators; 0.19% of 330,000 active; calls by dose curve; note: nearly all actives have a fitted effect of over 55% in size
Giardia FBPA inh = blocks Giardia fructose-bisphosphate aldolase activity; AID 2451; 0.71% of 290,000 active; purified Giardia FBPA; Potency, µM (doses to about 59.6 µM), usual class: inhibitors; note: nearly all actives have a fitted effect of over 55% in size
Target sequence (A8B2U2 whole entry, looked up): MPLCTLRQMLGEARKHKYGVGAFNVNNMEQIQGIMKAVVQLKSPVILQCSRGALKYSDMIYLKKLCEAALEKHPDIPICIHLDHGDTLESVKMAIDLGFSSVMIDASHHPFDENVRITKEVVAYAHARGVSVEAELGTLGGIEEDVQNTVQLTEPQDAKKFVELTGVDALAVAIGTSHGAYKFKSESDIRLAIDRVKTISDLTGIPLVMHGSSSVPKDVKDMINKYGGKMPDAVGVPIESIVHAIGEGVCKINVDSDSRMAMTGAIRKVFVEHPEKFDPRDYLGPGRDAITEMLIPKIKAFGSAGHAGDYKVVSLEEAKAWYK
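40 nM FBPA preincubated 10 min at RT with compound (up to 57.5 uM final), then substrate plus GAPDH/TPI/NAD/arsenate coupling and diaphorase/resazurin added. Fluorescence read after 20 min at RT, 525/598 nm.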
AmpC no deterg = AmpC beta-lactamase inhibition without detergent. AID 485341. 0.52% of 330,000 active. Potency, µM (top dose mostly 57.1 µM), usual class: inhibitors. P00811. AmpC nitrocefin hydrolysis, absorbance 480 nm, 0.0001% Triton; note: nearly all actives have a fitted effect of over 20% in size
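AmpC (5.3 nM in the dispensed reagent) in 20 mM phosphate pH 7.0 with 0.01% (detergent screen) or 0.0001% Triton X-100 was preincubated with compounds for 15 min at room temperature. Nitrocefin was then added from an 800 uM solution, and hydrolysis was followed at 480 nm.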
AmpC detergent = inhibitors of E. coli AmpC beta-lactamase with detergent | AID 485294 | Potency, µM (series often up to 114 µM), usual class: inhibitors | P00811 | AmpC hydrolysis of nitrocefin, absorbance 480 nm, 0.01% Triton | 0.041% of 370,000 active; note: nearly all actives have a fitted effect of over 25% in size
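20 mM phosphate pH 7.0 + 0.01% (detergent screen) or 0.0001% Triton X-100; 5.3 nM AmpC reagent; cpd preinc 15 min RT; nitrocefin (800 uM stock) to start; A480 q20 s × 4 min; Activity was normalised to no-enzyme and no-compound control wells.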
NS1 inh = blocks influenza NS1 protein function; Potency, µM (doses to about 46.1 µM); 0.4% of 270,000 active; AID 2326; calls by dose curve; note: actives are rising curves; nearly all actives have a fitted effect of over 50% in size
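A cell-based growth assay was used: compounds that relieve NS1-induced slow growth of budding yeast raise OD600. Assay medium was yeast nitrogen base with ammonium sulphate and -URA supplement, pH 6.0, with 2% galactose.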
Numbers stand for hits; . = inactive; ? = inconclusive; / = no result given; ! = not active in a repeat; [ ] = remark or other dose. Hits are enriched below; roughly 1.4% of the tested compounds scored in any of these assays. Unless noted, calls come from the whole dose curve; as a rule, active = well fitted curve in the direction sought with a large enough effect; inconclusive = small, poorly fitted or top-dose-only effect, or another doubt; inactive = no such curve, though single readings can be large; an effect the other way counts as inactive or inconclusive.

SMILES	SARS PLpro yeast	Giardia FBPA inh	AmpC no deterg	AmpC detergent	NS1 inh
Cn1cc(C(=O)N2CCN(c3cccc(C(F)(F)F)c3)CC2)c2c3ccccc3n(C)c2c1=O	/	/	/	.	/
COC(=O)[C@@H]1C[C@@]2(O)[C@@H](O)[C@@H](O)[C@@H](O)C[C@H]2N1Cc1cc(OC)cc(OC)c1	.	.	.	.	.
Cc1ccc(C(=O)NNC(=O)CCCN2C(=O)/C(=C/c3ccccc3Cl)SC2=S)cc1	.	.	32µM	.	.
CC(C)C(=O)NC(c1ccco1)c1ccc2cccnc2c1O (stereo not given)	?	?	.	.	.
COc1cccc(CN2CCN(Cc3ccco3)CC2)c1	.	?	.	.	.
C=CCNc1ncnc2c1[nH]c1ccc(C)cc12	.	.	13µM	?	.
O=C(Nc1ccccc1)c1nnsc1S(=O)c1ccc(Cl)cc1 (stereo not given)	.	.	14µM	?	.
CC(=O)Nc1ccc(S(=O)(=O)N(C)CC(=O)OCC(=O)NNC(=O)c2ccccc2F)cc1	.	/	.	?	/
C=CC1=C(C(=O)O)N2C(=O)[C@@H](NC(=O)C(N=O)c3csc(N)n3)[C@H]2SC1 (stereo not given in full)	/	16µM	/	/	/
CCN(CC(=O)NC(C)(C)C)Cc1nc2c(Br)cc(Br)cc2c(=O)[nH]1	.	.	.	.	.
Cc1cc(C)cc(NC(=O)c2ccc(CSc3nnc(C)s3)cc2)c1	.	.	.	.	.
O=C(N/N=C/c1c(O)n(CCC2=CCCCC2)c(=S)[nH]c1=O)c1ccccc1	11.2µM	?	.	?	?
O=c1cc(-c2ccc(O)cc2O)oc2ccccc12	/	.	/	/	/
O=S(=O)(Nc1ccc2c(c1)nc1n2CCOC1)c1ccccc1	.	.	?	.	.
Cc1nnc(NC(=O)c2c(F)cccc2F)s1	.	.	18µM	.	.
CC(C)(C)c1ccc(C(=O)NNc2cc(N3CCCCC3)nc(N3CCCCC3)n2)cc1	.	.	0.16µM	.	.
COc1ccccc1Nc1nc(N)nc(CSC(=S)N2CCCCC2C)n1 (stereo not given)	12.6µM	.	.	.	.
Cc1cccc2cc(C#N)c(NCCNS(=O)(=O)c3ccccc3)nc12	.	.	.	.	.
Oc1ccc(/C=N/Nc2nccnc2Cl)c(O)c1	3.2µM	.	.	.	.
Cc1ccc(NCC(=O)c2ccccc2)cc1Cl	.	.	0.32µM	.	.
O=C(Cc1ccccc1[N+](=O)[O-])OCC(=O)c1c[nH]c2ccccc12	.	/	10µM	.	/
Cc1ccc(C)c(S(=O)(=O)NC(C)CCc2ccccc2)c1 (stereo not given)	.	.	.	.	.
N#C/C(=C\c1ccc(F)cc1)C(=O)NC1CCS(=O)(=O)C1 (stereo not given)	.	/	.	.	.
O=C(NC1C2CC3CC(C2)CC1C3)C1CCCCC1 (stereo not given)	.	.	.	.	.
Cc1cc(NC(=O)CSCC(=O)OCC(=O)c2cccc(Br)c2)no1	.	/	32µM	.	/
SMILES	SARS PLpro yeast	Giardia FBPA inh	AmpC no deterg	AmpC detergent	NS1 inh
COC(=O)c1cccc(-n2nnnc2SCC(=O)Nc2nc3c(s2)CCCC3)c1	.	.	.	.	.
CCOCCCN(C(=O)c1ccco1)C(C(=O)NC1CCCC1)c1ccc(OC)cc1 (stereo not given)	.	.	.	.	.
COC(=O)c1cc(=O)n(CCc2ccccc2)c(=Nc2ccc(F)cc2)s1	.	.	0.71µM	.	.
Cc1cccc(OCCC(=O)NCC(=O)Nc2cccc(C)c2C)c1	.	15.8µM	.	?	.
COc1ccccc1NC(=O)c1nn(-c2ccccc2)ccc1=O	.	.	0.14µM	.	.
CC(=O)N=Cc1c(C)c(C#N)c(=O)n(C)c1O	.	8.9µM	.	.	/
COc1cc([N+](=O)[O-])cc(/C=N/NC(=O)CC#N)c1O	7.1µM	.	.	.	/
Cc1ccsc1/C=N\NC(=O)CC(=O)NCc1ccccc1	.	20µM	.[11.4 µM]	?	/
NC(=O)CN1CCN(C(=O)Nc2ccccc2)CC1	.	.	22µM	.	.
O=C(Cc1ncc(C(F)(F)F)cc1Cl)Nc1ccc(F)cc1	.	.	0.16µM	.	.
Cc1ccc(C(=O)NCC(=O)OC(C)C(=O)Nc2ccc(N3CCOCC3)cc2)s1 (stereo not given)	.	.	.	.	.
S=c1[nH]cnc2scc(-c3ccc(Cl)cc3)c12	.	.	8.91µM	.	.
CC(NC(=O)COC(=O)c1cccc(S(=O)(=O)N2CCCC2)c1)c1ccccc1 (stereo not given)	.	/	.	/	/
O=c1[nH]c(=S)n(CCC2=CCCCC2)c(O)c1C=NCc1cccnc1	.	.	.	.	.
O=C(Cn1cnc2c(nnn2Cc2ccccc2)c1=O)NCC1CCCO1 (stereo not given)	.	.	.	?	.
CC1(C)CC(=O)C(/C=N/c2ccccn2)=C(O)C1	.	.	.	.	.
COc1ccc(C(=O)N=c2sc3c(C)ccc(OC)c3n2C)cc1	.	.	1.1µM	?	.
O=C1CN(C(=O)CNC(=O)c2ccc(Cl)cc2Cl)CCN1	.	.	.	.	.
COc1ccc(-c2nc(C#N)c(N3CCCCCC3)o2)cc1	.	.	7.1µM	.	.
N#CC1=C(N)OC2=C(CCc3ccccc32)C1c1ccccc1Cl (stereo not given)	.	.	3.5µM	.	.
CCOC(=O)c1ccc(S(=O)(=O)NCC(C)(C)N2CCOCC2)cc1	.	.	.	.	.
Cc1[nH]n(-c2ncc(-c3ccccc3)s2)c(=O)c1C(c1ccc(Cl)cc1)C(C#N)C#N (stereo not given)	.	.	31.6µM	.	?
CCSc1ncc(Cl)c(C(=O)Nc2c(C(=O)c3ccc(C)c(F)c3)oc3ccccc23)n1	/	/	/	.	/
